The nature of assay [1]: APR_HepG2_P-H2AX_72hr: Apredica 72-hour HepG2 Assay for H2AX Phosphorylation (AID 2282916).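 Note: phospho-histone H2A.x immunostain intensity per cell marking DNA damage.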 The note with it: imaging, actives raise or lower the signal. In outline:
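Human hepatoma HepG2 cells are dosed across ten concentrations (0.39 to 200 uM, 0.5% v/v DMSO) and incubated 72 hr. Phospho-histone H2A.x is then detected by antibody staining alongside c-Jun and Hoechst, and quantified by automated fluorescence imaging.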

Assay [2] is described as follows: APR_HepG2_MitoMembPot_72hr: Apredica 72-hour HepG2 Assay for Mitochondrial Membrane Potential (AID 2282917). To be noted: imaging, actives raise or lower the signal. In outline:
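Membrane potential read by MitoTracker Red CMXRos (250 nM, 30 min, pre-fixation) fluorescence imaging of HepG2 after 72 hr exposure. Ten concentrations, 0.39–200 uM, duplicate wells, 0.5% DMSO; fitted in both directions against DMSO baseline.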

A short description of assay [3]: APR_HepG2_MitoticArrest_72hr: Apredica 72-hour HepG2 Assay for Mitotic Arrest (AID 2282918). To be noted: high-content imaging, actives raise or lower the signal. The method, boiled down: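 HepG2 cells treated 72 h at 0.39–200 uM, 0.5% DMSO final; formaldehyde-fixed, stained with Hoechst 33342 and phospho-histone H3 antibody, imaged by high-content fluorescence; bidirectional fit versus DMSO.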

Assay [4] in a line: APR_HepG2_MicrotubuleCSK_72hr: Apredica 72-hour HepG2 Assay for Microtubule CSK Stabilty (AID 2282919). To be noted: HepG2 microtubule cytoskeleton, high-content imaging, actives raise or lower the signal. In outline: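 High-content imaging of alpha-tubulin staining in fixed HepG2 cells after 72 hr treatment with ten concentrations from 0.39 to 200 uM (0.5% DMSO). Fitting was bidirectional against DMSO; taxol served as positive control.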

Assay [5] can be described thus: APR_HepG2_P-H2AX_24hr: Apredica 24-hour HepG2 Assay for H2AX Phosphorylation (AID 2282920). To be noted: high-content imaging, actives raise or lower the signal. The method, boiled down:
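HepG2 cells dosed 24 h at 0.39–200 uM (10 points, duplicate, 0.5% DMSO final). Formaldehyde-fixed and permeabilized, then immunostained for phospho-H2A.x with Hoechst. Fluorescence quantified by high-content imaging, fitted bidirectionally versus DMSO.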

Assay [6] in a line: APR_HepG2_StressKinase_72hr: Apredica 72-hour HepG2 Assay for Stress Kinase (AID 2282921). To be noted: HepG2 stress kinase (phospho-c-Jun) imaging, actives raise or lower the signal. The method, boiled down: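 After a 72 h compound treatment spanning 0.39 to 200 uM, formaldehyde-fixed cells are labelled for phosphorylated c-Jun and nuclei, imaged by automated fluorescence microscopy, and activity is fitted in both directions relative to DMSO controls.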

A short description of assay [7]: APR_HepG2_StressKinase_24hr: Apredica 24-hour HepG2 Assay for Stress Kinase (AID 2282922). To be noted: HepG2 stress kinase (phospho-c-Jun) imaging, actives raise or lower the signal. In outline: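 High-content imaging of phospho-c-Jun immunofluorescence in fixed, permeabilized HepG2 cells after 24 h dosing. Ten concentrations, 0.39 to 200 uM, run in duplicate at 0.5% v/v DMSO; gain or loss of signal versus DMSO.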

Assay [8] in a line: APR_HepG2_p53Act_72hr: Apredica 72-hour HepG2 Assay for p53 Activation (AID 2282923).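 Note: average cellular p53 protein immunofluorescence intensity in HepG2 cells.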 The note with it: high-content imaging, actives raise or lower the signal. The method, boiled down: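 Imaging-based endpoint: after 72 hr compound exposure (up to 200 uM, 0.5% DMSO), fixed and permeabilized monolayers were labelled with anti-p53 antibody and imaged; signal change in either direction was fitted relative to DMSO controls.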

Assay [9] in a line: APR_HepG2_MitoMass_72hr: Apredica 72-hour HepG2 Assay for Mitochondrial Mass (AID 2282924).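 Note: MitoTracker Red CMXRos stain intensity per cell imaged as mitochondrial mass.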 To be noted: high-content imaging, actives raise or lower the signal. In outline: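 Readout is imaged MitoTracker Red (250 nM, 30 min, pre-fixation) signal, fitted bidirectionally against DMSO baseline. Human HepG2 liver cells received compound 0.39–200 uM in duplicate for 72 hr, final DMSO 0.5%.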

Assay [10] can be described thus: APR_HepG2_NuclearSize_72hr: Apredica 72-hour HepG2 Assay for Nuclear Size (AID 2282925). The note with it: high-content imaging, actives raise or lower the signal. In outline:
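Nuclear size was read by high-content imaging of Hoechst 33342 stain after formaldehyde fixation. Compounds ran 72 h on HepG2 at 0.39 to 200 uM, with final DMSO 0.5% v/v. Curves fitted both directions relative to DMSO control.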

Assay [11] can be described thus: ATG_CRE_CIS: Attagene CIS-FACTORIAL HepG2 Assay for human cAMP Responsive Element (CRE) binding protein 3 (AID 2282926). The note with it: HepG2 CRE cis-reporter, Attagene multiplexed mRNA; actives raise or lower the signal. The method, boiled down:
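Induced reporter mRNA from a CRE cis element, measured in HepG2 among many multiplexed units at 24 h. Detection used RT-PCR plus capillary electrophoresis of fluorescent fragments; DMSO served as negative control.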

The target in assay [12] is CCAAT/enhancer-binding protein beta (Homo sapiens) (UniProt P17676). Put plainly: ATG_C_EBP_CIS: Attagene CIS-FACTORIAL HepG2 Assay for human CCAAT/Enhancer Binding Protein (C/EBP) beta (AID 2282927). To be noted: HepG2 Attagene cis-factorial transcription factor reporter; actives raise or lower the signal. The method, boiled down: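 Endogenous transcription factor activity in human liver HepG2 cells is inferred from induction of a CEBPB-linked reporter mRNA. Exposure lasts 24 h; activity is fitted in both directions relative to DMSO.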
Sequence of CCAAT/enhancer-binding protein beta (Homo sapiens) (P17676 whole entry, looked up): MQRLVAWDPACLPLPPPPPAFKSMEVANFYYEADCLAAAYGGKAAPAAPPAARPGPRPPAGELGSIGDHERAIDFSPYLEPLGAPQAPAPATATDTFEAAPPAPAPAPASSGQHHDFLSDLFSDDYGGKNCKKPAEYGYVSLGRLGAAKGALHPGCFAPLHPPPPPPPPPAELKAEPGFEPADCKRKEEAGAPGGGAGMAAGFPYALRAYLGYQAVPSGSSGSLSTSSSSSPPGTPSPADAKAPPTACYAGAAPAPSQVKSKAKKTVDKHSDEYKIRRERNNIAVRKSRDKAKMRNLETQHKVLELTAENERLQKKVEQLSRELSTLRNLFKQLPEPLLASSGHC

Assay [13] in a line: ATG_CMV_CIS: Attagene CIS-FACTORIAL HepG2 Assay for human CMV (Internal Marker) (AID 2282928).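 Note: endpoint acts as a background internal control marker rather than a target.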 The note with it: HepG2 CMV promoter reporter, transcription factor profiling; actives raise or lower the signal. The method, boiled down:
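Bidirectional fits against DMSO are applied to reporter mRNA, read by RT-PCR with capillary electrophoresis, from HepG2 cells exposed 24 h. The endpoint serves as an internal CMV background marker within the cis-factorial reporter panel.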

The target in assay [14] is Aryl hydrocarbon receptor (Homo sapiens) (UniProt P35869). Put plainly: ATG_Ahr_CIS: Attagene CIS-FACTORIAL HepG2 Assay for human Aryl Hydrocarbon Receptor (Ahr) (AID 2282930). The note with it: HepG2 AhR cis-factorial reporter transcription; actives raise or lower the signal. The method, boiled down: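 Transient MRTU transfection of HepG2 → 24 h compound exposure → total RNA, oligo(dT) RT → PCR, 6-FAM extension, HpaI cut → CE fluorescence. DMSO = baseline; bidirectional curve fit.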
Sequence of Aryl hydrocarbon receptor (Homo sapiens) (P35869 whole entry, looked up): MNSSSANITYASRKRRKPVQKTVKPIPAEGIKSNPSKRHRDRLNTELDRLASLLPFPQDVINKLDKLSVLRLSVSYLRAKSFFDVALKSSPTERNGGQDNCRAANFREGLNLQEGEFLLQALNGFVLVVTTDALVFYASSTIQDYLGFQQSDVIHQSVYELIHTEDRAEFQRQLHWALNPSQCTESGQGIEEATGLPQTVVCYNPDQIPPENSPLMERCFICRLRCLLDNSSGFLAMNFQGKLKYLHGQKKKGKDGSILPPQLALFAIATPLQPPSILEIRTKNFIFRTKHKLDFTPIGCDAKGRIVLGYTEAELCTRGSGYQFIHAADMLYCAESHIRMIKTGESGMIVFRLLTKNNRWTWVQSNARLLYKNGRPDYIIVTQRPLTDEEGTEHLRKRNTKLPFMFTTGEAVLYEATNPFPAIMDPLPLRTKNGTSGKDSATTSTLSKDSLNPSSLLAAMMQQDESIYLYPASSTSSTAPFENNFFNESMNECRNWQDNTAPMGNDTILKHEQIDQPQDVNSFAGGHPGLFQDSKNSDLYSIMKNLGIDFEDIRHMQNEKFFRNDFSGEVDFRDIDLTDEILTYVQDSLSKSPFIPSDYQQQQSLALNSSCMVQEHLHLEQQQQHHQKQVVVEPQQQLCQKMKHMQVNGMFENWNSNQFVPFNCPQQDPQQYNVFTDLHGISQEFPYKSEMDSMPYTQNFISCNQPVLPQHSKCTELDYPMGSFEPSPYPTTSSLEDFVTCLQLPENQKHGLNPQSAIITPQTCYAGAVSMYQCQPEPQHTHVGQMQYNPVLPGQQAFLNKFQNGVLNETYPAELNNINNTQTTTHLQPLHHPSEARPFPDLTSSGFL

A short description of assay [15]: ATG_AP_1_CIS: Attagene CIS-FACTORIAL HepG2 Assay for human Activator Protein 1 (AP-1) (AID 2282931). The note with it: HepG2 Attagene cis-factorial AP-1 reporter mRNA; actives raise or lower the signal. In outline: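 We transfected HepG2 cells transiently with a set of cis-regulated reporter transcription units, dosed them for 24 h, and quantified reporter mRNA via RT-PCR and capillary electrophoresis, scoring gain or loss of signal relative to DMSO.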

A short description of assay [16]: ATG_AP_2_CIS: Attagene CIS-FACTORIAL HepG2 Assay for human Activator Protein 2 (AP-2) (AID 2282932). The note with it: HepG2 AP-2 cis-reporter, Attagene transcription factor profiling; actives raise or lower the signal. The method, boiled down:
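Endogenous transcription factor activity is reported through transfected multiplex reporter constructs in HepG2, after 24 h of compound exposure. Transcripts were quantified by RT-PCR and capillary electrophoresis of fluorescent fragments. Bidirectional fit against DMSO.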

A short description of assay [17]: ATG_BRE_CIS: Attagene CIS-FACTORIAL HepG2 Assay for human Bone Morphogenetic Protein (BMP) Response Element (BRE) (AID 2282933). To be noted: HepG2 BMP response element reporter, Attagene transcription factor profiling; actives raise or lower the signal. The method, boiled down:
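HepG2 cells transiently transfected with CIS reporter units (endogenous TF activity, BMP response element), dosed 24 h. Reporter mRNA quantified by RT-PCR, fluorescent labelling and capillary electrophoresis; bidirectional fit vs DMSO baseline.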

The target of assay [18] is Retinoic acid receptor alpha (Homo sapiens) (UniProt P10276). Put plainly: ATG_DR5_RAR_CIS: Attagene CIS-FACTORIAL HepG2 Assay for human Retinoic Acid Receptor Alpha (RARE), DR5 submotif (AID 2282934). To be noted: HepG2 Attagene cis-factorial RARE DR5 reporter, mRNA; actives raise or lower the signal. The method, boiled down: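 Transient MRTU transfection of HepG2; 24 h compound treatment; TriZol RNA, oligo(dT) RT, PCR, FAM labelling, capillary electrophoresis. Bidirectional fit vs DMSO. Endogenous TF activity at DR5 RARE.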
Sequence of Retinoic acid receptor alpha (Homo sapiens) (P10276 whole entry, looked up): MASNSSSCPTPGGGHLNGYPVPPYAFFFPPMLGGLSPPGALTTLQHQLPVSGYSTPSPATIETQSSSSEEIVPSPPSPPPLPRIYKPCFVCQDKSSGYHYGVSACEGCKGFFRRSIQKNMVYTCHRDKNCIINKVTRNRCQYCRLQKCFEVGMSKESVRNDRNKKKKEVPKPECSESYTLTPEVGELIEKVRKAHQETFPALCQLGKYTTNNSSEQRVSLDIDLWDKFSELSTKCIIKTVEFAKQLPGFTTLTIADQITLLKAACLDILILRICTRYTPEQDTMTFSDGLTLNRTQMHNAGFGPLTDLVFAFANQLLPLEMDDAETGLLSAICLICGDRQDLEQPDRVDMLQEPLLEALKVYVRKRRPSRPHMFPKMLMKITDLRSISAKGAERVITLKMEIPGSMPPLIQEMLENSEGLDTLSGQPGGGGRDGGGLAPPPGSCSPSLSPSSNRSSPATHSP

For assay [19], the target named is Transcription factor E2F1 (Homo sapiens) (UniProt Q01094). Put plainly: ATG_E2F_CIS: Attagene CIS-FACTORIAL HepG2 Assay for human E2F Transcription Factor 1 (AID 2282935). To be noted: HepG2 Attagene cis-reporter, E2F reporter RNA transcripts; actives raise or lower the signal. In outline:
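Gain or loss of reporter transcript, fitted against DMSO, reflects E2F1-driven transcription. Transiently transfected HepG2 dosed 24 h before RNA isolation. Quantified by fluorescent RT-PCR products separated by capillary electrophoresis.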

A short description of assay [20]: ATG_DR4_LXR_CIS: Attagene CIS-FACTORIAL HepG2 Assay for human Liver X Receptor (LXR), DR4 submotif (AID 2282929). The note with it: HepG2 Attagene DR4 cis-reporter, mRNA transcription; actives raise or lower the signal. In outline: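 Transiently transfected HepG2 liver cells; cis-regulated reporters; 24 h dosing. RT-PCR plus CE read-out of reporter mRNA. DMSO baseline, bidirectional curve fitting.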

Outcome and AC50 data for seven compounds are collected here from PubChem BioAssay (EPA / NIEHS).

Activity calls are given as the source filed them. Rule for the calls: active = hit-call score of the fitted dose curve at least 0.9, where 1 is the maximum; inactive = score below 0.9.

As a reminder, the AC50 is the concentration at which the activity in the assay is half-maximal.

Sequence of Transcription factor E2F1 (Homo sapiens) (Q01094 whole entry, looked up): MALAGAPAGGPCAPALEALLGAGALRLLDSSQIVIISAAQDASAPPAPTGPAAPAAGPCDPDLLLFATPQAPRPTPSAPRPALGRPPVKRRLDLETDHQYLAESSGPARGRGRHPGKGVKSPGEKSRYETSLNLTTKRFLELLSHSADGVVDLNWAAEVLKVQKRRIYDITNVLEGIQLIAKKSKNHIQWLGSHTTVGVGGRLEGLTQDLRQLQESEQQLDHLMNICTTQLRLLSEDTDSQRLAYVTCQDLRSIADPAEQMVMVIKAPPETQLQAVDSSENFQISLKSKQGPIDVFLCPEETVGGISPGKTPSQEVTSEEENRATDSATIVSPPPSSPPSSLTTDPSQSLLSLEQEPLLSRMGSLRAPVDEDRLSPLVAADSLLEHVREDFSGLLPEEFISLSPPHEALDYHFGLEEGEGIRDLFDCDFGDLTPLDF

Regarding `COc1ccc(C(=CC(=O)N2CCOCC2)c2ccc(Cl)cc2)cc1OC`, the result in assay [1], in assay [2], in [3], in assay [4], in assay [5] and in assay [6] was inactive. The call in [7], in assay [8], in assay [9], in assay [10], in [14] and in assay [15] was inactive. Besides, the compound was classed as inactive in [16], in [18] and in assay [19]. Further, the AC50 in assay [11] is 10.9 µM (active); in assay [12] it was 5.02 µM (active); in [13] it was 2.48 µM (active); in [17], 11.9 µM (active).
In the case of `CCc1cccc(C)c1N(C(=O)CCl)C(C)COC` (configuration not stated), the half-maximal activity concentration (AC50) was 87.6 µM (active) in assay [1], 82.6 µM (active) in assay [3], 62.4 µM (active) in [4] and 9.57 µM (active) in [15]. Besides, the call in assay [2], in assay [5], in [6], in assay [7], in assay [8] and in assay [9] was inactive. In addition, the compound was classed as inactive in assay [10], in [11], in assay [12], in assay [13], in assay [14] and in assay [16]. The compound was classed as inactive in [17], in assay [18] and in assay [19].
On to `CC(COc1ccc(Oc2ccccc2)cc1)Oc1ccccn1` (configuration not stated), for which the compound was called inactive in assay [1], in assay [2], in [3], in [5], in [6] and in assay [7]. Further, the call in [8], in assay [9], in assay [10], in assay [11], in [13] and in assay [20] was inactive. Also, the compound was called inactive in [14], in assay [16], in assay [17], in assay [18] and in assay [19]. Also, the AC50 in assay [4] was 82.3 µM (active); in assay [12], 13.4 µM (active).
On to `CNC(=O)ON=C(C)SC`, for which the call in assay [1], in assay [2], in [3], in [4], in assay [5] and in assay [6] was inactive. The result in [7], in [8], in assay [9], in assay [10], in assay [11] and in assay [12] was inactive. Further, the outcome in [13], in assay [20], in assay [14], in assay [16], in assay [17] and in assay [19] was inactive.
Turning to `CCCSP(=O)(OCC)Oc1ccc(Br)cc1Cl` (configuration not stated), the result in [1], in assay [2], in assay [3], in assay [5], in assay [6] and in assay [7] was inactive. Moreover, the compound was called inactive in [8], in assay [9], in assay [10], in assay [20], in [14] and in assay [16]. The result in assay [17], in assay [18] and in assay [19] was inactive. The half-maximal activity concentration (AC50) is 113 µM (active) in [4], 2.33 µM (active) in assay [11], 1.81 µM (active) in [12] and 3.92 µM (active) in assay [13].
As for `O=c1ccc(=O)[nH][nH]1`, the compound was classed as inactive in assay [1], in [2], in [3], in [4], in assay [5] and in assay [6]. Further, the compound was classed as inactive in assay [7], in assay [8], in [9], in [10], in assay [11] and in [12]. Moreover, the result in [13], in assay [20], in [14], in assay [16], in assay [17] and in assay [19] was inactive.
In the case of `COP(=O)(OC)C(O)C(Cl)(Cl)Cl` (configuration not stated), the compound was classed as inactive in assay [1], in [2], in [3], in assay [4], in [6] and in assay [7]. The compound was classed as inactive in assay [9], in [10], in assay [20], in assay [14], in [16] and in assay [18]. Further, the result in assay [19] was inactive. For the same compound, the AC50 in [5] was 100 µM (active); in assay [8], 113 µM (active); in assay [11], 32 µM (active); in assay [12], 50 µM (active); in assay [13], 22.1 µM (active); in assay [15] it was 35.2 µM (active). Besides, the half-maximal activity concentration (AC50) in [17] was 30.1 µM (active).
